Source: PubChem BioAssay (National Center for Advancing Translational Sciences (NCATS))
KDM5B inh – Primary screen for KDM5B Histone Demethylases FDH-coupled qHTS. Lysine-specific demethylase 5B (Homo sapiens), Q9UGL1. AID 1347165, 2019. Potency, µM (highest dose often 57.7 µM), hits mostly inhibitors. KDM5B demethylase, FDH-coupled NADH fluorescence (FDH is formaldehyde dehydrogenase). 220,000 tested, 2.6% active; active = well fitted inhibition curve with a large enough effect; also: nearly all actives have a fitted effect of over 70% in size
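Compound dilutions met 200 nM (final) KDM5BΔAP for 10 min at room temperature before substrate addition. The substrate mix held 12.5 µM H3K4me3 with cofactors 25 µM α-ketoglutarate and 50 µM Fe²⁺. NADH signal gain over 30 min defined activity.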
Numbers stand for hits; n = inactive. Shown is part of a subset that was picked to be rich in hits.

SMILES	KDM5B inh
CN(Cc1ccccc1)c1nc2c(c(=O)n(C)c(=O)n2C)n1CC(O)COc1ccccc1 (centres undefined)	n
COc1ccc(OC)c(NC(=O)Cc2c(C)c3ccc(OC)c(C)c3oc2=O)c1	n
CN(C)C(=O)C1CCc2nnc(CNC(=O)c3ccccc3)n21 (centres undefined)	n
O=C(Cc1c[nH]c2ccccc12)Nc1cccc(CO)c1	n
O=C(O)CCCCCCCCC#CC#CCCCC[n+]1ccccc1	n
c1ccc(COc2ccc(CNCC3CCCO3)cc2)cc1 (centres undefined)	n
COc1ccc(NC(=O)O[C@@H]2CO[C@H]3[C@@H]2OC[C@@H]3Nc2nccc(-c3cccc(C#N)c3)n2)cc1	n
CCN(C(=O)C(C)S(=O)(=O)Cc1c(Cl)cccc1Cl)c1ccccc1 (centres undefined)	n
Cc1noc(C)c1[S+](=O)([O-])N1CC2(C1)NC(=O)c1ccccc1O2	n
Cc1cc2oc(=O)cc(CSc3nnnn3C3CC3)c2cc1C(C)C	n
COc1cc(C(=O)N/C(=C\c2cn(C)c3ccccc23)C(=O)NCCO)cc(OC)c1OC	n
Cc1ccc(CNC(=O)c2sc3ncnc(N(C)C4CCCCC4)c3c2C)cc1	n
CCOc1ccccc1NC(=O)Nc1cc(C)c2nc(NC(=O)c3ccccc3)sc2c1	n
CC(=O)N1CC2(CCCN(Cc3cc4ccccc4[nH]3)C2)Cc2ccccc21 (centres undefined)	n
COCc1ccc2c(c1)c(OC(C)(C)C(=O)NC1CC1)nn2Cc1ccccc1	35.5µM
Cc1[nH]c(C)c(C=O)c1C=O	n
Cn1nc(C(=O)NC2CCS(=O)(=O)C2)c2ccccc2c1=O (centres undefined)	n
CSCCC(=O)N1CCCC(CCc2ccccc2F)C1 (centres undefined)	n
O=C(c1ccccc1)C1CCN(C(=O)/C=C/c2ccc(F)cc2)CC1	n
CCn1nc(C)c(CN2CCC3(CC2)CN(c2ccncn2)CC3CO)c1C (centres undefined)	n
Cc1ccc(S(=O)(=O)N2CCc3nc4cc[nH]n4c(=O)c3C2)cc1C	25µM
O=C(CN1CCN(c2cnn(-c3ccccc3)c(=O)c2Cl)CC1)Nc1ccc2c(c1)OCCCO2	n
CCn1cc(C(=O)N2CCC(C3CCN(C(=O)NC)CC3)C2)cn1 (centres undefined)	n
O=C(N[C@H]1CCN2C(=O)c3cc(-c4ccccc4F)ccc3NC(=O)[C@H]12)c1cccs1	n
Cc1cccc(-c2ncc(CN(C)Cc3cccc4ncccc34)cn2)c1	n
SMILES	KDM5B inh
O=C(O)c1ccc(=O)oc1	n
COc1ncccc1-c1nccc2c(=O)cc(-c3ccncc3)oc12	n
CC(C)NC(=O)N1CCN(C(=O)NC2CCCCC2)[C@@H](C(=O)N[C@H](Cc2c[nH]c3ccccc23)C(N)=O)C1	n
Cc1ccc(NC(=O)CN(C)S(=O)(=O)c2cccc3cc(C)cnc23)cc1	n
O=C(Nc1ccccc1)O[C@@H]1CO[C@H]2[C@@H]1OC[C@@H]2NC(=O)C1CCCCC1	n
Cc1noc(C)c1-c1cc2cc(CO)oc2c(NC2CCOCC2)n1	35µM
CC(C)c1noc(-c2cn(C3CCN(C(=O)c4ccccc4F)CC3)nn2)n1	n
Cc1[nH]c2ccc(C(=O)N3CCC(C(=O)N4CCCCCC4)CC3)cc2c1C	n
Cc1noc(C)c1CC(=O)N1CCC[C@H](n2c(=O)n(C)c3cccnc32)C1	n
Cc1ccc(NC(=O)CSc2n[nH]c(=O)c3cc(-c4ccco4)nn23)cc1	n
COc1ccc(-c2ccc3c(c2)C(=O)N2C[C@@H](NS(=O)(=O)c4ccc(F)cc4)C[C@H]2C(=O)N3)c(OC)c1	35µM
CCOCCCNC(N)=S	n
COCC(=O)Nc1ccc(-c2noc([C@@H]3CCCN3CC(C)C)n2)cn1	n
COc1ccc(CNC(=O)CCCn2c(C)c3cnn(-c4ccccc4)c(=O)c3c2C)cc1	n
O=C(NCC1CC2c3ccccc3C1c1ccccc12)c1ccc[n+]([O-])c1 (centres undefined)	n
O=C(Nc1ccc(Cc2ccncc2)cc1)Nc1ccc(Cl)c(Cl)c1	n
CCc1nc(-c2ccc(OC3CCN(CCc4ccccc4)C3)cc2)no1 (centres undefined)	n
COc1ccc(C2Cn3nnc(-c4noc(-c5ccc(OC)c(F)c5)n4)c3CO2)cc1 (centres undefined)	n
CCCNC(=O)CSc1nnc(N2CCCCC2)n1-c1ccc(C)cc1	n
O=C(c1ccc(Cl)cc1)c1ccc(OCc2cccc3ccccc23)cc1	n
Cc1c(C(=O)Nc2nccs2)[nH]c2c1C(=O)CCC2	n
CC1(CCCCc2ccccc2)COc2ccc(C(=O)NC3CCC(O)CC3)cc2N1 (centres undefined)	40µM
Clc1ccc(-c2nnc(CSc3nnc4ccccn34)o2)cc1	n
Cc1ncsc1CN1CCC2(CC1)CN(C1CCC1)CC2CO (centres undefined)	n
COc1ccc(C(=O)N2CCCC3(C2)NC(=O)N(Cc2ccc(C)cc2)C3=O)cc1 (centres undefined)	n
SMILES	KDM5B inh
O=C(Cn1nc2c(cc1=O)CCCCC2)NC1CCCc2c1[nH]c1ccccc21 (centres undefined)	28µM
O=C(NCc1ccccc1)C1(CCO)CCN(c2ncccn2)C1 (centres undefined)	28µM
O=S(=O)(Cc1ccccc1)N1CCCC(Cc2noc(-c3cnccn3)n2)C1 (centres undefined)	n
COc1ncccc1-c1cc(C(=O)N2CCOCC2)c2c(c1)ncn2C	n
Cn1c(=O)c2c(ncn2CCOCCOc2ccccc2)n(C)c1=O	n
Cc1[nH]c2ccccc2c1C(C[N+](=O)[O-])c1ccc(C(F)(F)F)cc1 (centres undefined)	n
O=C(C1CCCN(c2nc3ncccc3o2)C1)N1CCN(c2ncccn2)CC1 (centres undefined)	25µM
Cc1ccccc1CCC1CCCN(C(=O)c2cccc(O)c2C)C1 (centres undefined)	n
O=C(c1c[nH]c2ccccc12)N1CCC2(CC1)CN(c1ccncn1)CC2CO (centres undefined)	n
CC(C)N1CCC2(CC1)CN(C(=O)Cc1ccsc1)Cc1ccccc1O2	n
CS(=O)(=O)N1CCc2ccc(C(=O)NCCN3CCc4ccccc4C3)cc21	28µM
COc1cccc(CC(=O)Nc2ccc3c(N4CCCCC4)ncnc3c2)c1	n
Cc1cn2nc(C(=O)NC(C)CCc3ccccc3)cc2c(N2CCCC2)n1 (centres undefined)	n
Cc1cn2nc(C(=O)NCc3ccc(C(F)(F)F)cc3)cc2c(N2CCCC2)n1	28µM
CSC(C)C(=O)Nc1cccc(Cl)c1 (centres undefined)	n
COc1cc2cc(CN3CCC[C@H]3CO)c(-c3cccc(Cl)c3)nc2cc1OC	25µM
CC1CCC(NC(=O)C(Cc2c[nH]c3ccccc23)NC(=O)c2ccccc2Cl)CC1 (centres undefined)	n
Cc1ccccc1C(=O)Nc1ccc(C(=O)NNC(=S)Nc2ccccc2)cc1	n
Cn1ncc2c(C(=O)N3CCOCC3)cc(-c3cc(Cl)cc(Cl)c3)nc21	n
COc1ccccc1/C=C/C(=O)Oc1ccc(Cl)c(Cl)c1	n
COc1ccc(CNC(=O)c2ccc3c(c2)NC(=O)CS3)cc1	n
O=C(c1ccccc1)N1CC2(CCCCN2CC2CC2)Cc2ccccc21 (centres undefined)	n
CC(C)c1nnc(SCC(=O)NC2CCCCCC2)o1	n
Cc1ccc2c(C(=O)N3CCOCC3)cc(NC(=O)C3CCC3)cc2n1	22µM
NS(=O)(=O)Cc1ccc(CNC(=O)c2cccc(F)c2)cc1	n
O=C(NCc1ccnc2[nH]ccc12)c1cccc(Cl)c1	35µM
Cc1cc(C)cc(NC(=O)C2CCCCC2)c1	n
CCN(C(=O)Cn1cccc1-c1nc(-c2ccc(OC)c(F)c2)no1)c1cccc(C)c1	28µM
O=C(c1cc2ccccc2o1)c1cc(F)ccc1F	n
O=C(O)CNS(=O)(=O)c1c(F)cc(F)cc1Br	n
